High-throughput results as filed in PubChem.
Compounds with a hit are over-represented: about 12% of the library has one in this group of screens.
FMDV antiviral: blocks foot and mouth disease virus | FMDV antiviral cell-based qHTS | Potency, µM (highest dose often 57.9 µM), most hits filed as inhibitors | 410,000 compounds, 1.2% hits; calls by dose curve; tested in HEK293T cells; also: read-out not given here; nearly all actives have a fitted effect of over 45% in size
CHX counter: affects cycloheximide protein synthesis inhibition readout, counter-screen. cell reporter, cycloheximide protein synthesis inhibition counterscreen. max response, %. 300,000 compounds, 12% hits. AID 2314; in the data active = max response mostly above about 13%, no sharp cut-off; inactive = mostly below about 14%; also: read at 38.3 µM for the half of the compounds with a filed dose
Shiga toxin inh: blocks Shiga toxin action in Vero cells; Vero cells, Shiga toxin protein synthesis inhibition reporter; inhibition, % at 38.7 µM; 290,000 compounds, 9.2% hits; in the data active = inhibition mostly above about 28%, no sharp cut-off; inactive = mostly below about 43%
Sm TGR inh: S. mansoni TGR enzyme inhibition; purified TGR, DTNB reduction, TNB absorbance 405 nm; Q962Y6; 360,000 compounds, 3% hits; Potency, µM (titrated, usually from 114 µM), actives largely listed as inhibitors; AID 485364; active = well fitted inhibition curve with a large enough effect; inconclusive = small, poorly fitted or top-dose-only effect; inactive = no such curve, though single readings can be large or run the other way; also: nearly all actives have a fitted effect of over 60% in size
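TGR 20 nM + NADPH 100 uM (dispensed conc.), cpd preinc 15 min RT; start with NADPH (500 uM addition) then DTNB (15 mM addition). Kinetic TNB absorbance, 405 nm filter. Four-parameter Hill fit across titration.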
A number is an active result; 0 = inactive; ? = inconclusive; - = no result shown; + = active, no number.

SMILES | FMDV antiviral | CHX counter | Shiga toxin inh | Sm TGR inh
CCOc1ccc(-c2cc(C(=O)NCCCOC)c3c(-c4ccc(CC)cc4)[nH]nc3n2)cc1 | 0 | - | - | 0
CCOC(NC(=O)c1ccccc1)C(NC(=O)c1ccccc1)OCC (stereo not drawn) | 0 | 0 | 0 | 0
CCCn1c(O)c(N=Nc2ccc3ccccc3n2)c2ccccc21 | 0 | 30 | 42 | 0
C/C(=N/NC(=O)c1cccs1)c1cccc(N)c1 | 0 | 43 | 88 | 0
CCN(CC)CCCNc1ncnc2c1cnn2-c1ccc(C)c(C)c1 | 0 | - | - | 0
CC(=O)c1ccc(NC(=O)Nc2nnc(N3CCCC(C)C3)s2)cc1 (stereo not drawn) | 0 | - | - | 0
COc1ccc(-c2noc(CCC(=O)NCc3ccco3)n2)cc1 | 0 | 17.2 | 0 | 39.8µM
CCOC(=O)c1ccc(NC(=O)C2=C(C)Nc3nc(CCCO)nn3C2c2ccc(OC)cc2)cc1 (stereo not drawn) | 0 | 44 | 66 | 0
COC(=O)c1cc(OC)c(OC)c(OC)c1NC(=O)c1cc(=O)n(C)c(=O)n1C | 0 | - | - | 0
N#Cc1cccc(NCC(=O)Nc2ccc3c(c2)OCCO3)c1 | 0 | 27.3 | 63.4 | 0
CCOc1ccc(Cc2nccc3cc(OCC)c(OCC)cc23)cc1OCC | 0 | - | - | -
COc1cc(S(=O)(=O)NCCc2c(C)[nH]c3ccccc23)c(C)cc1C | 0 | - | - | 0
COC(=O)C1=C(C)N(CCC2=CCCCC2)C(=O)C1 | 0 | 21 | 0 | 32µM
O=C(NC(=S)Nc1ccccc1Br)c1cccnc1 | 0 | 0 | - | 17.8µM
Cc1ccc(-n2ncc3c(N(C)Cc4ccccc4)ncnc32)cc1 | 0 | - | - | 0
CCOC(=O)C1=C(C)N(C)C(=O)NC1c1ccc(C)s1 (stereo not drawn) | 0 | 0 | 0 | 0
O=C(O)CCC(=O)N1CCN(c2ccc(C(=O)c3ccc(F)cc3)cc2)CC1 | 0 | 0 | 0 | 0
CC1(C)CN=C(Nc2nc3ccccc3s2)S1 | 0 | 38.0 | 77.1 | 0
O=C(N/N=C/C=C/c1ccco1)c1ccccc1Cl | 0 | 0 | 0 | ?
COc1ccccc1NC(=O)Cn1cnc2c(oc3ccccc32)c1=O | 0 | 0 | 0 | 0
Cc1sc(NC(=S)NC(=O)c2ccco2)c(C(N)=O)c1C | 0 | 25.9 | 93.4 | 0
O=C(COc1ccc2ccccc2c1Br)NC(=S)Nc1cccc(CO)c1 | 0 | 51 | 22 | 0
CCSc1ncc(Cl)c(C(=O)N(Cc2ccccc2)Cc2ccco2)n1 | 0 | - | - | ?
CCCCCC(=O)N/N=C(\C)c1ccc(N2CCCCC2)cc1 | 0 | 48 | 58 | 0
Cc1nc(CC(=O)Nc2cc(Cl)ccc2C)cs1 | 0 | - | - | 0
SMILES | FMDV antiviral | CHX counter | Shiga toxin inh | Sm TGR inh
Cc1cc(NC(=O)c2ccc([N+](=O)[O-])cc2Cl)no1 | 0 | 43 | 70 | 0
O=C(O)c1cccc([N+](=O)[O-])c1C(=O)Nc1ccc2ccccc2c1 | 0 | 20 | 0 | 0
NC(=O)COc1ccc2cc(-c3ccc(F)cc3)c(=O)oc2c1 | 0 | 21 | 35 | 0
COC(=O)c1ccc(NC(=O)Nc2ccc3c(c2)nc(C)n3C)cc1 | 0 | 14.9 | 68.4 | 0
CN(C(=O)c1ccc(NC(=O)c2ccco2)cc1)c1ccccc1 | 0 | 34.8 | 76.9 | 0
COc1cccc(CNC(=O)CCCn2ncn3c(cc4occc43)c2=O)c1OC | 0 | - | - | 0
N/C(=N\OC(=O)c1ccc2ccccc2c1)c1ccc(Br)cc1 | 0 | 0 | 0 | 0
C[C@@H]1COC(=O)O1 | - | 0 | 0 | -
COc1ccc(OC)c(/C=C/c2nc3ccccc3c(=O)n2-c2ccc(F)c(Cl)c2)c1 | 0 | - | - | 0
COc1cccc(C(=O)NN2c3ccccc3CCc3ccccc32)c1 | 0 | 0 | 0 | 0
Cc1ccc(NC(=O)NCCN2C(=O)C3C4C=CC(C4)C3C2=O)cc1 (stereo not drawn) | 0 | 112 | 134 | 0
Cc1ccc(NCCC(=O)c2cccs2)cc1Cl | 0 | 29 | 53 | 4µM
CCc1ccc(C(=O)CC2(O)C(=O)N(CCc3ccccc3)c3ccc(Cl)cc32)cc1 (stereo not drawn) | 0 | - | - | 0
CCOC(=O)N/N=C\c1cccc(OC)c1 | 0 | 42 | 72 | 0
COc1ccc(/C(C)=N/Nc2ccc(C(=O)O)cc2)cc1OC | 0 | 41 | 0 | 0
N/C(=N\OC(=O)c1cccc2ccccc12)c1ccc(Br)cc1 | 0 | 0 | 0 | 0
C=CCC1(CC=C)CCCN1C(=O)c1cc(COc2ccc(C)nc2)on1 | ? | 21 | 78 | 0
CCOC(=O)C1(CC2CCCCO2)CCN(S(=O)(=O)c2ccc(C)s2)CC1 (stereo not drawn) | 0 | 0 | 0 | 0
COc1ccc(C2=NN3C(C2)c2ccccc2OC32C(=O)N(C)c3ccccc32)cc1 (stereo not drawn) | 0 | 61.9 | 109.4 | 39.8µM
CC(=O)c1ccc(NC(=O)CSc2nc(N)c3cc4c(nc3n2)CCCC4)cc1 | 0 | 37 | 66 | 0
CC(C)OCCCn1c(NN)nc2ccccc2c1=O | 0 | 0 | 0 | 0
O=C(c1ccccc1)c1ccc(OCC(O)CN2CCOCC2)cc1 (stereo not drawn) | 0 | - | - | -
Cc1ccc(NC(=O)CC2Nc3cc(C)c(C)cc3NC2=O)c(C)c1 (stereo not drawn) | 0 | - | - | 0
COc1ccc(-c2cc3nc(C)c(CCC(=O)NC(C)c4ccccc4)c(C)n3n2)c(OC)c1 (stereo not drawn) | 0 | - | - | 0
COCc1cc(C)nc2sc(C(=O)Nc3cccc(OC)c3)c(N)c12 | 0 | 54 | 66 | ?
SMILES | FMDV antiviral | CHX counter | Shiga toxin inh | Sm TGR inh
CC(=O)c1ccc(N2CCN(C(=O)C3CCN(S(=O)(=O)c4ccc(F)cc4)CC3)CC2)cc1 | 0 | - | - | 0
Cc1nc(-c2ccc3c(c2)OCCO3)cs1 | 0 | 44 | 169 | 0
O=C(CSc1ncc(S(=O)(=O)c2ccc(Cl)cc2)c(=O)[nH]1)Nc1ccc2c(c1)OCCO2 | 0 | - | - | 0
O=S(=O)(c1ccc(-c2csc(Nc3ccc(F)cc3)n2)cc1)N1CCCC1 | ? | 0 | 0 | 0
CCC(=O)Nc1ccc(-c2nnc(-c3ccccc3)o2)cc1 | 0 | 18.1 | 0 | 0
CC1CCN(C(=O)Cn2ncc3c4ccccc4n(C)c3c2=O)CC1 | 0 | 0 | 0 | 0
O=C(NCCc1ccccc1)c1ccc2c(c1)N(Cc1c(F)cccc1Cl)C(=O)CS2 | 0 | - | - | 0
COc1ccc(-c2csc(N)n2)cc1 | 0 | 37 | 58 | 0
CC(C)(C)N/N=C1\CC(c2ccccc2)Oc2ccccc21 (stereo not drawn) | 0 | 0 | 0 | 0
COCCCN1C(=O)/C(=C/c2ccc(CNS(=O)(=O)c3ccccc3)o2)C(C(=O)OC)=C1C | 0 | 0 | 0 | 11µM
CCOC(=O)c1ccc(N2C(=O)CC(N(C)CCc3ccc(OC)c(OC)c3)C2=O)cc1 (stereo not drawn) | 0 | 0 | 0 | 44.7µM
Cc1ccc(NC(=O)CSc2ccc(-c3cccs3)nn2)cc1Cl | 0 | - | - | 0
CC(C)Cc1nnc(NC(=O)c2ccc([N+](=O)[O-])cc2)s1 | 0 | 17.0 | 0 | 0
Fc1ccc([C@H]2CCNC[C@H]2COc2ccc3c(c2)OCO3)cc1 | 0 | - | - | -
O=C1C=Cc2ccccc2C1=O | - | 0 | 0 | 11.2µM
COc1cc(C(=O)C(=O)c2ccc(OC)c(OC)c2)ccc1O | 0 | - | - | -
O=C(O)c1ccccc1NC(=S)NC(=O)c1sc2ccccc2c1Cl | 0 | 0 | 0 | 0
